The values that follow come from article PMC7862700, “An all-to-all approach to the identification of sequence-specific readers for epigenetic DNA modifications on cytosine”.

Common to all, as to test: DAPPL (digital affinity profiling via proximity ligation, sequencing); 10 mM Tris-HCl pH 7.5, 50 mM NaCl, 1 mM DTT, 4% glycerol, room temperature, 30 min; GST-TFs on glutathione beads, 16-mer random dsDNA library, 0.1% formaldehyde crosslink after washing; high values mean tight binding
Conditions in all cases: protein: recombinant; tags: N-terminal GST; dsDNA, one strand shown

For one assay, the target named is T1, ELK1 (Homo sapiens, UniProt P19419 1-428).
T1 sequence: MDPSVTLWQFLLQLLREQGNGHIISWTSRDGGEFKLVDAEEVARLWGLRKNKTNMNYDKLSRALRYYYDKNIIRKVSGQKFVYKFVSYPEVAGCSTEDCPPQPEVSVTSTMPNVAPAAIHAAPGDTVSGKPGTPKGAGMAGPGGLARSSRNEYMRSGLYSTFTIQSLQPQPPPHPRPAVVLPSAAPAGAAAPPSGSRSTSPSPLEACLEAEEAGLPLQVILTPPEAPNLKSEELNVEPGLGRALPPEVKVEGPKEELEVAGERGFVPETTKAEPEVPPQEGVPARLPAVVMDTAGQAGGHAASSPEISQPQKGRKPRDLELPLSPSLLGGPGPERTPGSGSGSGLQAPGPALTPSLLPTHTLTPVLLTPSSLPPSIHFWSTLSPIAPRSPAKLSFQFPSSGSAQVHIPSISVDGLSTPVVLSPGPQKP
Summed up: (§1)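 A tag-only sample was pooled with DNA-barcoded human transcription factors that had been expressed in yeast as GST fusions and captured on glutathione beads. The pools were incubated for 30 min at room temperature with 200 nmole of a random double-stranded 16-mer DNA library in Tris/NaCl/DTT/glycerol buffer, then washed, crosslinked with 0.1% formaldehyde, proximity-ligated (BsaI/T4 ligase, 1 h, 37 °C), PCR-amplified and sequenced on an Illumina NextSeq500. Binding signal is each hexamer's read frequency for a factor divided by its frequency for the tag-only sample.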

The next assay addresses T2, GABPA (Homo sapiens, UniProt Q06546 1-454).
T2 sequence: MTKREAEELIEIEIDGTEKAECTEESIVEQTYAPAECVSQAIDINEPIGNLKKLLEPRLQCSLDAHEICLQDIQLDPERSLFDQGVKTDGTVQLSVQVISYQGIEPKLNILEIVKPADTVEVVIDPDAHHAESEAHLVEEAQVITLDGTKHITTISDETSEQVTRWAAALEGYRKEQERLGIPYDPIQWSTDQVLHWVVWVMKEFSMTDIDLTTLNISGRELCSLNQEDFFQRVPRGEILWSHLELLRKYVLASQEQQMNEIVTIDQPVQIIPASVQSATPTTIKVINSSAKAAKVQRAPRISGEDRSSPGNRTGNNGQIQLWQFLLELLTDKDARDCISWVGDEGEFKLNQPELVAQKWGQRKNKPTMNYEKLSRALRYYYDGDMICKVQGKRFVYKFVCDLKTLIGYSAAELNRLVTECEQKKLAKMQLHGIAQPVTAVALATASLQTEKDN
Summed up: as §1

The target of the next assay is T3, ERG (Homo sapiens, UniProt P11308 1-479).
T3 sequence: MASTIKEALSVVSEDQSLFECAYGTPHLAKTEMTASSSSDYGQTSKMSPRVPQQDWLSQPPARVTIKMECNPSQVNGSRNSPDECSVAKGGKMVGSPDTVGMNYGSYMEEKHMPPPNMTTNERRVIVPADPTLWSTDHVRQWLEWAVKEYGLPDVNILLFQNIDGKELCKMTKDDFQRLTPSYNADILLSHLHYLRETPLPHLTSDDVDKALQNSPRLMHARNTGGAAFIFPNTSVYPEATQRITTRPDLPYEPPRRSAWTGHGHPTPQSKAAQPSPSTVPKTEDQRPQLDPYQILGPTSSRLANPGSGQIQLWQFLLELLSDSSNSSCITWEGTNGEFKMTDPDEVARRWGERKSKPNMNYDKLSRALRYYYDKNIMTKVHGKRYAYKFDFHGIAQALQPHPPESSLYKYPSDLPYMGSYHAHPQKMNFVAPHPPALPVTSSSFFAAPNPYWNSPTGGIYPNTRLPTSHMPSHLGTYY
A digest of the protocol:
as §1

The next assay concerns the target ELF1 (Homo sapiens, UniProt P32519 1-619). Summed up:
as §1

The next assay deals with T4, EHF (Homo sapiens, UniProt Q9NZC4 1-300).
T4 sequence: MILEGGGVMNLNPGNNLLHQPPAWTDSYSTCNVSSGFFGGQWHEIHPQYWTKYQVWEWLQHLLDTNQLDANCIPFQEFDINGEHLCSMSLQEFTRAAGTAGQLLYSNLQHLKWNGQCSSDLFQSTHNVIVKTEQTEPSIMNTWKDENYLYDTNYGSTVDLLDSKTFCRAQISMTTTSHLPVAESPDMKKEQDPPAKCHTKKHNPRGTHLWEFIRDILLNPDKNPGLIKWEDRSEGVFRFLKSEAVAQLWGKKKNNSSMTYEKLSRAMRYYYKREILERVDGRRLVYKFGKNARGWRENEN
Summed up: as §1

Another assay deals with SPIB (Homo sapiens, UniProt Q01892 1-262). Summed up: as §1
Chain of SPIB (Q01892 whole entry): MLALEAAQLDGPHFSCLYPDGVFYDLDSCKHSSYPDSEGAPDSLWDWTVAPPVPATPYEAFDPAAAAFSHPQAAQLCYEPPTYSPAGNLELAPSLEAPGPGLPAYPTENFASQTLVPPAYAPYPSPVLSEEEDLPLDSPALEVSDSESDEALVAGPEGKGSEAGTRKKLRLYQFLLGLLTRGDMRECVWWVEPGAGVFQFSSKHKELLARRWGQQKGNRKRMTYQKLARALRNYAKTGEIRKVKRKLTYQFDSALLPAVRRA
A further assay concerns the target T5, ELK3 (Homo sapiens, UniProt P41970 1-407).
T5 sequence: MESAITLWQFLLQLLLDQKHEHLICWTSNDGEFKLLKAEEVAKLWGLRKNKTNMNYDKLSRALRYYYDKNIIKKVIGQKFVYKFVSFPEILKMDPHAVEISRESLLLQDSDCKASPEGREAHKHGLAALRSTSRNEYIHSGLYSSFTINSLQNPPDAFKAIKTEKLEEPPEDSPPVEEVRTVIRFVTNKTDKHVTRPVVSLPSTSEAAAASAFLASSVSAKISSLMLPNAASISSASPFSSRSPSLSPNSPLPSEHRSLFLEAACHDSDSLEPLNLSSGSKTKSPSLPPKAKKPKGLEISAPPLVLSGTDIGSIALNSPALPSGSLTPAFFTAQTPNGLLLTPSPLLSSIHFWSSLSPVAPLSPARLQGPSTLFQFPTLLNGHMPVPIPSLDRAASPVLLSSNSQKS
A digest of the protocol: as §1

The next assay addresses ETV5 (Homo sapiens, UniProt P41161 1-510). A digest of the protocol: as §1
The next assay deals with T6, SPIC (Homo sapiens, UniProt Q8N5J4 1-248).
T6 sequence: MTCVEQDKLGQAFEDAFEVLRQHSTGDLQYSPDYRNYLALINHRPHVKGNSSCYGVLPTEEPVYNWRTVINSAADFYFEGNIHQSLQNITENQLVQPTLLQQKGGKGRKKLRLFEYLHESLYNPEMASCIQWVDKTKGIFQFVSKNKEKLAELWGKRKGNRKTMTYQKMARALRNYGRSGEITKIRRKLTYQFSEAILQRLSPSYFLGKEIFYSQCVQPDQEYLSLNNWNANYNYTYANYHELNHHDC
Summed up: as §1

For the next assay, the target named is ELF4 (Homo sapiens, UniProt Q99607 1-663). Summed up: as §1
Chain of ELF4 (Q99607 whole entry): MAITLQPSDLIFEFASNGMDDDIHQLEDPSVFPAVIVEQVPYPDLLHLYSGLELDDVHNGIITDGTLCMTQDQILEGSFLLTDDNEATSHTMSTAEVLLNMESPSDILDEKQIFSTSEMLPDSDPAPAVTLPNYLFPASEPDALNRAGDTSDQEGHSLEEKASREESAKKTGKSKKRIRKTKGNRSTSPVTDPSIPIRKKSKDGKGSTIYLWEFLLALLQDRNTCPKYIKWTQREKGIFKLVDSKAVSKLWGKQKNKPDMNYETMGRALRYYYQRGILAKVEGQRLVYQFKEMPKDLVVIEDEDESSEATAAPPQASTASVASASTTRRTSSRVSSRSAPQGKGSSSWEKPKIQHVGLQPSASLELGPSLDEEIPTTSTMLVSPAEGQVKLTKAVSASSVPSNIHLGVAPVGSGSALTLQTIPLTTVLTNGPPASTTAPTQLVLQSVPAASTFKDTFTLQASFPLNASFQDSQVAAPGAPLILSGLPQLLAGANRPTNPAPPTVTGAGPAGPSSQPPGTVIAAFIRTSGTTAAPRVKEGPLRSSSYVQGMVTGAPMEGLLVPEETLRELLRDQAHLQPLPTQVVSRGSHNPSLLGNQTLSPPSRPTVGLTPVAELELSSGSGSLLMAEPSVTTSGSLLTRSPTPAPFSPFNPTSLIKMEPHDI
In the next assay the target is T7, ELK4 (Homo sapiens, UniProt P28324-2 1-405).
T7 sequence: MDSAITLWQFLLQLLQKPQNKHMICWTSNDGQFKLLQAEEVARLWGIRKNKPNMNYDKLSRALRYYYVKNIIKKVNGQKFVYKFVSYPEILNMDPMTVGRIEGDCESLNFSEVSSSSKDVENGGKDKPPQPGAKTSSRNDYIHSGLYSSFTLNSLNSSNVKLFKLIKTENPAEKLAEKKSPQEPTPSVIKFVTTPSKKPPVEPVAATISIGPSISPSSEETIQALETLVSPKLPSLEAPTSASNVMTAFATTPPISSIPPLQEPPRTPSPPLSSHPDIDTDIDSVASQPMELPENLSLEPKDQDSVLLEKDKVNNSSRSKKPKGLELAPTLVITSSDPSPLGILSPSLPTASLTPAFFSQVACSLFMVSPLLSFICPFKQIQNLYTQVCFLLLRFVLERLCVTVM
Summed up:
as §1

In a further assay the target is T8, ELF3 (Homo sapiens, UniProt P78545 1-371).
T8 sequence: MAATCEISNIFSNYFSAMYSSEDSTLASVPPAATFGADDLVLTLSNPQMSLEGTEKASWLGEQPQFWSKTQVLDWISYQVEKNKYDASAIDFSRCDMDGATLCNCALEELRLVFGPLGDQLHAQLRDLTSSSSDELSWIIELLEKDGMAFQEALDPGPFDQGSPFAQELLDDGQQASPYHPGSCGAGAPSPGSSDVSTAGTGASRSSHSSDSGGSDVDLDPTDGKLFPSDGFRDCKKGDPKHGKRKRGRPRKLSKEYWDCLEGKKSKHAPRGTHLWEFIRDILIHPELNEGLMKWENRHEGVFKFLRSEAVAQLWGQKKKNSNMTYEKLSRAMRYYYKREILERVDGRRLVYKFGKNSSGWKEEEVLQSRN
Summed up: as §1

A further assay deals with ETV1 (Homo sapiens, UniProt P50549 1-477). A digest of the protocol: as §1
Chain of ETV1 (P50549 whole entry): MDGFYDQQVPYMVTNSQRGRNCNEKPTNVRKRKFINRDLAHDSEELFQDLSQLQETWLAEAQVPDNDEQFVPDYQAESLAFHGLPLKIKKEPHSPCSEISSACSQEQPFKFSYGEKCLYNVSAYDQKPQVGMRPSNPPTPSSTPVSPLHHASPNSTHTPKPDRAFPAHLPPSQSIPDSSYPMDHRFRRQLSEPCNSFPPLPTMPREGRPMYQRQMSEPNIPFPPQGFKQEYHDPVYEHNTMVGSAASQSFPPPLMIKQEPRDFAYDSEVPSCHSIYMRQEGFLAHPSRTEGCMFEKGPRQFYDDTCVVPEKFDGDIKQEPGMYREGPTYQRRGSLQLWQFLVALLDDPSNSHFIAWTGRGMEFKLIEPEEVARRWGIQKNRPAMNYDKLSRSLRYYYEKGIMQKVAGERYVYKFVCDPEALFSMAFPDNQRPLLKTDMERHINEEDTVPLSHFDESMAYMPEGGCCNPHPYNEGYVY
A further assay concerns the target T9, ERF (Homo sapiens, UniProt P50548 1-548).
T9 sequence: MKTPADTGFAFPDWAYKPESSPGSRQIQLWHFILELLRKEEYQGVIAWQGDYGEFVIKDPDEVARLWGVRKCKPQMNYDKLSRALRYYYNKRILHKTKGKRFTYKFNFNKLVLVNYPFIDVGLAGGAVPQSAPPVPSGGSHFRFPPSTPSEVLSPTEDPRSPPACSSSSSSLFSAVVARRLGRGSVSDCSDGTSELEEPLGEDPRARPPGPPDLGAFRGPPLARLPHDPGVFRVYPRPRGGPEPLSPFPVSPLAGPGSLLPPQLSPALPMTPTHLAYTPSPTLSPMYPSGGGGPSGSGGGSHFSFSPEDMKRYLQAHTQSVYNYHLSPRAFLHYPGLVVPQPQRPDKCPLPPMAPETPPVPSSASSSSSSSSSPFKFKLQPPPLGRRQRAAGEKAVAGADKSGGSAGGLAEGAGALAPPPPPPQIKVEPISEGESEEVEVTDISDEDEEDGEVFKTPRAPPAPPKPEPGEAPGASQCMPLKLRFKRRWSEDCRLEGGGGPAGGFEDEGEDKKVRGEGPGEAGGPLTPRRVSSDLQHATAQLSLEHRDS
A digest of the protocol:
as §1

The target in a further assay is T10, SPDEF (Homo sapiens, UniProt O95238 1-335).
T10 sequence: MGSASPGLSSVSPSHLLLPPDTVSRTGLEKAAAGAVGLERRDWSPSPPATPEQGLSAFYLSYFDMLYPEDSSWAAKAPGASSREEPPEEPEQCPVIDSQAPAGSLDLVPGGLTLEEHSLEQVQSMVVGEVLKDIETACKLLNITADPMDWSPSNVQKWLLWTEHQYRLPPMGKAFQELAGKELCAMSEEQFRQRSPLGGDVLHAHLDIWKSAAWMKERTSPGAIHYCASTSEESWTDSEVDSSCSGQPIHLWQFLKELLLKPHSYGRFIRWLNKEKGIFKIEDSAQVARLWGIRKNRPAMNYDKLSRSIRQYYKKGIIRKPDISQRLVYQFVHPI
A digest of the protocol: as §1

The target in a further assay is T11, ETV3 (Homo sapiens, UniProt P41162-2 1-143).
T11 sequence: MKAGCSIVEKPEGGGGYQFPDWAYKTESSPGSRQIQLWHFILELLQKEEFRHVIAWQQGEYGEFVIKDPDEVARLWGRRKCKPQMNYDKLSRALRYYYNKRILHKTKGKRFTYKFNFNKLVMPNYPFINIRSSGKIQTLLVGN
Summed up: as §1

Chain of ELF1 (P32519 whole entry): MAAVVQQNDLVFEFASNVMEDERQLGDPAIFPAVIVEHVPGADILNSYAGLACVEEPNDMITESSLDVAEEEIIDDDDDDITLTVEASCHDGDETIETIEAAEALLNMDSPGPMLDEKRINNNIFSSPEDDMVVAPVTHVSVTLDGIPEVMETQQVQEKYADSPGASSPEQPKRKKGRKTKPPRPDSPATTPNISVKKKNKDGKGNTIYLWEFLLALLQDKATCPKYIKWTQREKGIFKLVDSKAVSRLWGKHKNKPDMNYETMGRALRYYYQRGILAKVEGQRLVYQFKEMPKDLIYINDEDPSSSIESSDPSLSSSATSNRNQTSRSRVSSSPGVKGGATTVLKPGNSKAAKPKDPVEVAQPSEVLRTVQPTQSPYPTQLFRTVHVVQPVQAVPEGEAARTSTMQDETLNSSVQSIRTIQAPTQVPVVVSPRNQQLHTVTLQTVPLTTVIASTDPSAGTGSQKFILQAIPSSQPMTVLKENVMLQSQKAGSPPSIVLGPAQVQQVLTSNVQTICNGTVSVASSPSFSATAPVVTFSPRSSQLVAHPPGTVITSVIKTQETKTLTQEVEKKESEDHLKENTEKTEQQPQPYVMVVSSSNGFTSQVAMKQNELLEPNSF
Chain of ETV5 (P41161 whole entry): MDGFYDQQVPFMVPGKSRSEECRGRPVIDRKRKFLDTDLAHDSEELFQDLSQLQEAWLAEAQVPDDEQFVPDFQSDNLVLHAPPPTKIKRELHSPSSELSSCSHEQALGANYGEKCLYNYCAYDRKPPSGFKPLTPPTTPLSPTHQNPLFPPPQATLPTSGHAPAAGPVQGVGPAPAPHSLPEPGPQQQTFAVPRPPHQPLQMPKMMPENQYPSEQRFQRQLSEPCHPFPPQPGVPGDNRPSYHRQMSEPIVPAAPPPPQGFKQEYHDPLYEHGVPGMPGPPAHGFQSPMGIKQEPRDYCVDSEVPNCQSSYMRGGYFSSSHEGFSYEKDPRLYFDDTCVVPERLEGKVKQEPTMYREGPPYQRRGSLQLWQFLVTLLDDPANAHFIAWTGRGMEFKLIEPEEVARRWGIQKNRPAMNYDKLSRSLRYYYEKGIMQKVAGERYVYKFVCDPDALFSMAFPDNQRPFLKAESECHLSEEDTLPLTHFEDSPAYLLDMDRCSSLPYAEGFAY

For GTACTG, the binding signal with ELK1 is 1.02 fold enrichment (6-mer frequency, TF over GST control); with GABPA, 1.04 fold enrichment (6-mer frequency, TF over GST control); with ERG it was 1.09 fold enrichment (6-mer frequency, TF over GST control); with ELF1 it was 1.12 fold enrichment (6-mer frequency, TF over GST control); with EHF, 1.06 fold enrichment (6-mer frequency, TF over GST control); with SPIB, 1 fold enrichment (6-mer frequency, TF over GST control). In addition, the binding signal was 1.08 fold enrichment (6-mer frequency, TF over GST control) with ELK3; 1.08 fold enrichment (6-mer frequency, TF over GST control) in the assay with ETV5; 1.04 fold enrichment (6-mer frequency, TF over GST control) with SPIC; 1.05 fold enrichment (6-mer frequency, TF over GST control) in the assay with ELF4; 1.15 fold enrichment (6-mer frequency, TF over GST control) with ELK4; 1 fold enrichment (6-mer frequency, TF over GST control) in the assay with ELF3. The binding signal with ETV1 is 1.02 fold enrichment (6-mer frequency, TF over GST control); with ERF it was 1.02 fold enrichment (6-mer frequency, TF over GST control); in the assay with SPDEF, 1.03 fold enrichment (6-mer frequency, TF over GST control); in the assay with ETV3, 1.11 fold enrichment (6-mer frequency, TF over GST control).
